Hits are enriched below; roughly 3.8% of the tested compounds scored in any of these assays.
Jurkat NFkB inh: inhibitors of induced NF-kB luciferase reporter, primary screen, TCR NF-kB activation inhibitor project, cell-based, luminescence, uHTS. inhibition, % at 4 µM. AID 435003, 2010. actives 0.53% (n = 330,000). Jurkat, PMA/ionomycin-induced NF-kB luciferase reporter; in the data active means inhibition above about 50%
697 NFkB inh: inhibitors of PMA/ionomycin-induced NF-kB reporter, 697 cells, primary screen, B-cell NF-kB inhibitor project, cell-based, luminescence, uHTS. actives 0.33% (n = 330,000). AID 435022, 2010. inhibition, % at 4 µM. 697 B-cell NF-kB luciferase reporter, 16 h; in the data active means inhibition above about 35%
Mdm2 MdmX PPI: inhibitors of human Mdm2-MdmX association, primary screen, cell-based, luminescence, split luciferase, SaOS-2, uHTS | Protein Mdm4 (Homo sapiens) + E3 ubiquitin-protein ligase Mdm2 (Homo sapiens), … | SaOS-2 split-luciferase Mdm2/MdmX complementation | inhibition, % at 8 µM | actives 3% (n = 330,000) | AID 485346, 2010;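 active means inhibition of at least 50% at 8 µM in the primary screen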
Target sequence (O15151 whole entry, looked up): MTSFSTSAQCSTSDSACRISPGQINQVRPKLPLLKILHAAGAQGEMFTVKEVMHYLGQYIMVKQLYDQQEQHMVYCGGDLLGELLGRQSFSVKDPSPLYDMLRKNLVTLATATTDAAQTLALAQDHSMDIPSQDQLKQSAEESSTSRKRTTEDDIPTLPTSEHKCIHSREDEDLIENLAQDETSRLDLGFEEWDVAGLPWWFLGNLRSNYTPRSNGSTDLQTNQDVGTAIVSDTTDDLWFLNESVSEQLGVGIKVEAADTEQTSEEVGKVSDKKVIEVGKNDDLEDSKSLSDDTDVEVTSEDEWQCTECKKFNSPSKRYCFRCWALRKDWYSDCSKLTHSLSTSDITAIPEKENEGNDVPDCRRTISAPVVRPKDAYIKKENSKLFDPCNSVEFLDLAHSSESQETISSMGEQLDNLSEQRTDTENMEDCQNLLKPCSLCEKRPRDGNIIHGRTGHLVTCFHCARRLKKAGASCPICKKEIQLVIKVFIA
Target sequence (Q00987 whole entry, looked up): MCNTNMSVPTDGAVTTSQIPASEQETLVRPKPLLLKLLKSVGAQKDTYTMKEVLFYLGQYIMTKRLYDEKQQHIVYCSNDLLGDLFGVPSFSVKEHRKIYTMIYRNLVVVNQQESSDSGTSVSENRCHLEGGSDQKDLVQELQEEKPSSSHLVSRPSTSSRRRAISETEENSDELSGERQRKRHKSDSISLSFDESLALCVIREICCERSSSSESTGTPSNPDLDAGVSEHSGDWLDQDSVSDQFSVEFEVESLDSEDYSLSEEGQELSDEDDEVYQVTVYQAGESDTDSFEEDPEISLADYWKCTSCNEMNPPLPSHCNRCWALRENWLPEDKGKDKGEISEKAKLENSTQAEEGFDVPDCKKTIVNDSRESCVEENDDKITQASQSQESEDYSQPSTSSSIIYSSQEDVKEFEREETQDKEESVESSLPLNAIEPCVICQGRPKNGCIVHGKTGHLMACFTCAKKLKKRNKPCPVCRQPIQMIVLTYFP
Shn3 inh set2: reduction of Shn3 3'UTR firefly luciferase signal, primary screen, Schnurri-3 inhibitor project, cell-based, Clone20 osteoblasts, set 2 | inhibition, % at 12.5 µM | AID 588674, 2011 | actives 0.52% (n = 360,000) | Clone20 osteoblast Shn3 3'UTR firefly luciferase, 24 h;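 active means mean inhibition of at least 75% with every replicate also reaching 75%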
Gli-Sufu block: Gli-Sufu pathway antagonists, primary screen, luciferase luminescence, Sufu-KO-LIGHT cells, uHTS | actives 0.74% (n = 340,000) | Sufu-KO-LIGHT fibroblasts, Gli luciferase reporter luminescence | inhibition, % at 5 µM | AID 588413, 2011;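 active means inhibition above about 55%, limit read from the data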
Gli-Sufu confirm: Gli-SUFU pathway antagonists, confirmation, single concentration, luciferase luminescence, Sufu-KO-LIGHT cells; AID 602428, 2012; actives 40% (n = 2,500); shares compounds with Gli-Sufu block; Gli luciferase reporter; inhibition, % at 5 µM;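 active means mean inhibition at 5 µM reaching about 45%, limit read from the data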
Gli cytotox: cytotoxicity in Sufu-KO-LIGHT cells, confirmation, cytotoxicity control for Gli-SUFU antagonist project, cell-based, ATP luminescence, single concentration; shares compounds with Gli-Sufu block; cytotoxicity, % at 5 µM; actives 32% (n = 2,500);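 active means mean cytotoxicity at 5 µM above about 25%, limit read from the data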;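 further: cells exposed to compound overnight for roughly 16 to 18 hours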
Wnt3a counter: Wnt3a reporter signal inhibition, confirmation, counter-screen for Gli-SUFU antagonist project, Wnt-LIGHT cells, luminescence, single concentration | actives 20% (n = 2,500) | Wnt3a-driven luciferase reporter | inhibition, % at 6.25 µM | shares compounds with Gli-Sufu block;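 active means mean inhibition above about 25%, limit read from the data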
Each line names hits and unclear results; the compound was inactive in the other large screens (follow-up assays come after a bar, where shown).

COc1cccc(N(CC(=O)Nc2cccc(C(C)=O)c2)S(C)(=O)=O)c1	Gli-Sufu block 77.4 | Gli-Sufu confirm inactive | Gli cytotox inactive | Wnt3a counter inactive
CCCc1c(O)nc(SC2CC(=O)N(c3ccc(C)c(Cl)c3)C2=O)[nH]c1=O (stereo not given)	none
O=C(O)c1ncc(-c2ccccc2)cn1	none
CCC1NC(=O)c2cccnc2-n2c1nc1cc(F)ccc1c2=O (stereo not given)	none (no result: Jurkat NFkB inh, 697 NFkB inh, Mdm2 MdmX PPI, Gli-Sufu block)
COc1ccccc1NC(=O)CN1CCN(C2c3ccccc3-c3ccccc32)CC1	none
CC1CCCCC1NS(=O)(=O)c1ccc(S(=O)(=O)NCc2ccncc2)cc1 (stereo not given)	Gli-Sufu block 67 (no result: Shn3 inh set2) | Gli-Sufu confirm 59 | Gli cytotox inactive | Wnt3a counter inactive
O=C(Nc1cccc(Cl)c1)N1CCN2C(=O)c3ccccc3C12c1ccccc1 (stereo not given)	none
CCOC(=O)C1=C(c2ccccc2)Nc2ncnn2C1c1ccc(C(=O)O)cc1 (stereo not given)	none
CCCNC(=O)Cn1cnc2sc(C(=O)N3CCN(Cc4ccc5c(c4)OCO5)CC3)c(C)c2c1=O	none
Cc1ccc2nc(/C(C#N)=C\c3ccc(N4CCCCC4)c([N+](=O)[O-])c3)[nH]c2c1	none | Gli-Sufu confirm inactive | Gli cytotox inactive | Wnt3a counter inactive
COC(=O)C(Cc1ccc(O)cc1)NC(=O)Cn1cc(C)c(=O)[nH]c1=O (stereo not given)	none (no result: Jurkat NFkB inh, 697 NFkB inh, Mdm2 MdmX PPI)
COc1ccc(CCN=C(N)C(C)c2ccccc2)cc1OC (stereo not given)	none
CCCCCCCC[n+]1c(C)n(-c2ccccc2)c2ccc(NC(C)=O)cc21	Gli-Sufu block 76 | Gli-Sufu confirm 78 | Gli cytotox 31 | Wnt3a counter inactive
Cc1nn(C)cc1CN1CCCC(C(=O)c2ccc(-c3ccccc3)cc2)C1 (stereo not given)	none | Gli-Sufu confirm inactive | Gli cytotox inactive | Wnt3a counter inactive
COC(=O)c1ccc(OCC(O)CN2CCc3cc(OC)c(OC)cc3C2c2ccccc2)cc1 (stereo not given)	Gli-Sufu block 58.2 | Gli-Sufu confirm inactive | Gli cytotox inactive | Wnt3a counter inactive
CCCc1c(CC)c(=N)c2ccccc2n1C	none | Gli-Sufu confirm 59 | Gli cytotox inactive | Wnt3a counter inactive
CC(=O)Nc1ccc(S(=O)(=O)NCc2ccncc2)cc1	Gli-Sufu block 56 | Gli-Sufu confirm inactive | Gli cytotox inactive | Wnt3a counter inactive
CCOC(=O)c1c(NC(=O)Nc2ccc(Cl)cc2)sc(C)c1C	none
Cc1cccc(NC(=O)Cn2cc(C(=O)C3CC3)c3ccccc32)c1C	Shn3 inh set2 87, Gli-Sufu block 80 | Gli-Sufu confirm 83 | Gli cytotox 33 | Wnt3a counter inactive
CCOC(CN=c1nc(N(C)C)ss1)OCC	Gli-Sufu block 84 (no result: Jurkat NFkB inh, 697 NFkB inh, Mdm2 MdmX PPI) | Gli-Sufu confirm 62 | Gli cytotox 30 | Wnt3a counter inactive
COc1ccc(F)cc1COc1nc(C)nc2ccccc12	Gli-Sufu block 61 | Gli-Sufu confirm inactive | Gli cytotox inactive | Wnt3a counter inactive
Cc1cc(C)c(NC(=O)Cn2nnc(C(=O)NCc3cccs3)c2N)c(C)c1	none
CN(C)Cc1c(OC(=O)c2ccc(N)cc2)ccc2ccccc12	none (no result: Jurkat NFkB inh, 697 NFkB inh, Mdm2 MdmX PPI)
CC(=O)Nc1nc(C)c(-c2csc(Nc3ccccn3)n2)s1	none
CC(=O)NS(=O)(=O)c1ccc(NC(=S)NC(=O)C(C)C)cc1	Gli-Sufu block 93 | Gli-Sufu confirm inactive | Gli cytotox inactive | Wnt3a counter inactive
CN(C)CCCNc1nc(-c2ccc(Cl)cc2)nc2ccccc12	Gli-Sufu block 69.4 | Gli-Sufu confirm inactive | Gli cytotox 27.4 | Wnt3a counter inactive
CSC(=S)N/N=C(\C)c1ccccc1	Gli-Sufu block 72 | Gli-Sufu confirm inactive | Gli cytotox inactive | Wnt3a counter inactive
CCn1c(SCc2nc3ccccc3c(=O)[nH]2)nc2ccccc21	Gli-Sufu block 56 | Gli-Sufu confirm inactive | Gli cytotox 26 | Wnt3a counter inactive
Cc1ccc(NC(=S)Nc2cc(C(=O)O)ccc2N2CC3CC(C2)c2cccc(=O)n2C3)cc1C (stereo not given)	Gli-Sufu block 79 | Gli-Sufu confirm inactive | Gli cytotox inactive | Wnt3a counter inactive
CCN(CC)c1ccc(CNc2nc3ccccc3n2CCN2CCOCC2)cc1	none | Gli-Sufu confirm inactive | Gli cytotox inactive | Wnt3a counter inactive
Nc1c(C(=O)N2CCCCCC2)oc2ccccc12	none
Cc1cccn2c(=O)c(/C=C(\C#N)S(=O)(=O)c3ccccc3)c(Oc3ccc(Cl)cc3)nc12	none
Cn1cc(CNCc2ccccc2OCC(O)CN2CCc3ccccc3C2)cn1 (stereo not given)	Gli-Sufu block 55.5 | Gli-Sufu confirm inactive | Gli cytotox inactive | Wnt3a counter inactive
CCOC(=O)Cn1c(-c2ccccn2)nc2ccccc21	none
O=C(CCN1C(=O)/C(=C\C=C\c2ccccc2)SC1=S)Nc1cccc(C(=O)O)c1	none
CC(=O)c1ccc(Nc2nc(C(N)C(C)C)cs2)cc1 (stereo not given)	none (no result: Jurkat NFkB inh, 697 NFkB inh, Mdm2 MdmX PPI, Gli-Sufu block)
COc1cc(NC(C)=O)ccc1-c1cc2ccccc2oc1=O	none
FC(F)Sc1ccc(NC2=NCCCCC2)cc1	none
c1ccc(-c2csc3ncnc(NCC4COc5ccccc5O4)c23)cc1 (stereo not given)	Gli-Sufu block 84 (no result: Jurkat NFkB inh, 697 NFkB inh, Mdm2 MdmX PPI) | Gli-Sufu confirm 88 | Gli cytotox 45 | Wnt3a counter 26
CC(/C=C/c1ccc(O)cc1)=NNc1ccccc1	none (no result: Jurkat NFkB inh, 697 NFkB inh, Mdm2 MdmX PPI)
Cc1ccc(C2C3=C(CC(C)(C)CC3=O)NC3=C2C(=O)c2ccccc23)cc1 (stereo not given)	none
Cc1c(NC(=S)Nc2ccc(Cl)cc2)c(=O)n(-c2ccccc2)n1C	none

Source: PubChem (several laboratories)
